Bioassay records from PubChem BioAssay.
Shown are actives, neighbours in structure and some others; about 2.8% of the full set was active somewhere.
D3 antag – antagonists of human D3 dopamine receptor. AID 652054. max response, negative = inhibition, %. 360,000 compounds, 2.5% hits. D3R cells, DiscoveRx beta-arrestin luminescence, antagonist mode; hits give low values. P35462; in the data active = max response below about -50%; inconclusive = no clear call, values can overlap the other calls; also: % is scaled to controls: 0 for no effect and ±100 for the full control effect
Target sequence (P35462 whole entry, looked up): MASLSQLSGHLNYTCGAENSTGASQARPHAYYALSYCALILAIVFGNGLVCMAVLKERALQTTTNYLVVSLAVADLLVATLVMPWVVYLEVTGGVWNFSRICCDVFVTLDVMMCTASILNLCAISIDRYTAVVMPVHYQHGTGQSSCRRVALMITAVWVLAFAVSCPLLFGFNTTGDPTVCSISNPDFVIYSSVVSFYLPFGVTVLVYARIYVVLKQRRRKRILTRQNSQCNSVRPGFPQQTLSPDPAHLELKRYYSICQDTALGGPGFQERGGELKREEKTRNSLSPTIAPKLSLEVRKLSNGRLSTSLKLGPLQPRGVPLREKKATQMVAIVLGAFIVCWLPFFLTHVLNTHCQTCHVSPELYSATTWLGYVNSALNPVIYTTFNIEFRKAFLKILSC
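Cells plated overnight at 1500 cells/well, then exposed to library compounds with dopamine controls for 90 minutes at 37 degrees C. DiscoveRx reagent added for 30–60 minutes at room temperature; luminescence read, quantitative HTS format.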
D3 ag – agonists of human D3 dopamine receptor; max activation, %; D3R DiscoveRx beta-arrestin cells, luminescence, 90 min; P35462; 410,000 compounds, 0.58% hits; AID 652048; in the data active = max activation above about 30%; also: 0% is about no effect
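Agonist mode: compounds and dopamine controls were applied to plated cells for 90 min at 37 degrees C after an overnight attachment at 1500 cells/well. Luminescent read-out followed 30 - 60 minutes at room temperature with DiscoveRx detection reagent.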
Akt phos inh – Akt phosphorylation inhibition; Neuro2A IGF-stimulated pAkt S473 HTRF, 20 min; hits give low values; activity change, % for hits at 50 µM; 360,000 compounds, 0.32% hits; in the data active = activity change below about -80%; inconclusive = mostly about -51% to -80%; also: % is scaled to controls: 0 for no effect and ±100 for the full control effect
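Neuro2A cells in DMEM with 0.5% FBS, overnight at 37 deg C, given compound at single 50 µM final, then IGF (6 nM final) for 20 min at 37 deg C. Lysed; phospho-Akt Ser473 by HTRF after 24 h, 665/615 ratio.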
RGS4 inhibitor – blocks human RGS4-accelerated GTP hydrolysis; P49798; Transcreener GDP fluorescence polarization, RGS4-accelerated GTP hydrolysis; Potency, µM (highest dose often 114 µM), for the others: at the top dose activity change, negative = inhibition, hits mostly inhibitors; 390,000 compounds, 0.039% hits; AID 504845; active = well fitted inhibition curve with a large enough effect; inconclusive = small, poorly fitted or top-dose-only effect; inactive = no such curve, though single readings can be large or run the other way; also: potency is read from the fitted curve at half-maximal effect; % is scaled to controls: 0 for no effect and ±100 for the full control effect; nearly all actives have a fitted effect of over 75% in size
Target sequence (P49798 whole entry, looked up): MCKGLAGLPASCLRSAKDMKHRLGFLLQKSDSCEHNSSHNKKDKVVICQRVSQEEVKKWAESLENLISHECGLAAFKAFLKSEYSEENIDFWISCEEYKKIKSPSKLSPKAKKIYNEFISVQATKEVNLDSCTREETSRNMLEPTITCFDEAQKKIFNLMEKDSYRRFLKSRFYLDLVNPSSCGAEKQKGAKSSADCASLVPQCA
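MLSMR compounds (23 nl, pin-transferred) preincubated 10 min at room temperature with a 500nM (2x) first reagent, then RGS4 at 900nM (2x) plus Transcreener GDP mix added; fluorescence polarization (620/688 nm) read before and after 90 min at 30 °C.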
PI4K2A inh – blocks human PI4K2A kinase activity; Q9BTU6; purified PI4K2A, ADP-Glo luminescence, 1 h; hits give low values; activity change, negative = inhibition, % at 76.9 µM; 420,000 compounds, 0.13% hits; AID 1346378; in the data active = activity change below about -50%; inconclusive = mostly about -30% to -49%;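 also: -100% = wells without enzyme as full effect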
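In this quantitative HTS, ADP production by PI4K2A was quantified luminescently after 1 h at ambient temperature; 100 microM adenosine served as plate-quality control.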
LDHA block – LDHA (human) enzyme inhibition; 480,000 compounds, 0.15% hits; activity change, % (values are at about 110 or 230 µM); purified LDHA, NADH/diaphorase-resazurin fluorescence; hits give low values; P00338; in the data active = activity change below about -30%; inconclusive = mostly about -25% to -30%;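 also: plate controls were DMSO wells for no effect and wells without enzyme for full effect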
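Resorufin fluorescence (ex540/em590), read at 0 and 20 min after diaphorase/resazurin addition, reports the NADH left after a 5 min room-temperature reaction of 2 nM human LDH5 with 0.06 mM NADH and 0.2 mM pyruvate.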
* = called active by the depositor; i = inactive; u = inconclusive; x = no result shown; ! = a repeat was not active; [ ] = dose if it differs, or a comment.

SMILES | D3 antag | D3 ag | Akt phos inh | RGS4 inhibitor | PI4K2A inh | LDHA block
N#Cc1c(N)nc(SCC(=O)NC2CCCCC2)c(C#N)c1-c1ccc(Cl)cc1 | -12 | 46* | i | 17% | -2 | -1
O=C(Nc1ccccc1)c1nnsc1S(=O)c1ccc(Cl)cc1 (centres undefined) | -59* | -23 | i | u | -9 | -6
CC(=O)c1ccc(OCC(O)CN2CCN(Cc3ccc4c(c3)OCO4)CC2)cc1 (centres undefined) | -51*! | -12 | i | -53% | 0 | 8
Cc1cccc(C(=O)NCN2CCN(c3ccccc3C#N)CC2)c1 | -76* | -81 | i | 1% | 5 | -11
CCOC(=O)CN1C(=O)C2Cc3ccccc3CN2C1=S (centres undefined) | 0 | -5 | i | 3% | 3 | -31*
Oc1ccccc1N1CCN(CC(O)COCc2ccccc2Cl)CC1 (centres undefined) | -53* | 29 | i | 16% | 2 | -3
Cn1c(-c2ccc(Br)o2)nc2ccccc21 | -5 | -13 | i | -29% | -56* | -7
COc1ccccc1N1CCN(C(=O)C2CCN(C(=O)c3ccccc3Cl)CC2)CC1 | 0 | 11 | i | 13% | 2 | 0
Cc1cccc(NC(=O)CN(C)Cc2coc(-c3ccccc3)n2)c1C | x | x | x | x | x | 10
Cc1ccc(C)c(S(=O)(=O)Nc2ccc(O)c3ccccc23)c1 | u | -11 | i | -13% | -26 | 44
Cc1ccc(OCCOCCN2CCCCC2)c([N+](=O)[O-])c1 | -17 | -11 | i | 0% | -4 | -6
Cc1noc(C)c1S(=O)(=O)Nc1ccccc1SCc1cc(=O)n2ccccc2n1 | x | x | x | x | x | 11
NC(=O)CC(NC(=O)Cc1cccc2ccccc12)c1ccc(NC2CC3CCC2C3)c([N+](=O)[O-])c1 (centres undefined) | -65* | -23 | i | 17% | 3 | -7
COCCOCC(O)CN1CCN(c2ccccc2)CC1 (centres undefined) | -78* | 11 | i | -25% | 2 | -13
Cc1ccc(C(=O)NC(c2ccc(Cl)cc2)C2CC2)cc1 (centres undefined) | x | x | x | x | x | 0
CC(O)CNCCOc1ccccc1-c1ccccc1 (centres undefined) | -80* | -37 | i | 19% | 3 | -17
COC(=O)c1ccc(COC(=O)c2cccc3ccccc23)cc1 | x | x | x | x | x | 3
CN(CC(=O)Nc1ccc(Cl)cc1)C(=O)C1=COCCO1 | 6 | -7 | i | -7% | 2 | -3
Cc1ccc(NC(=O)CCCn2c3ccccc3c(=O)c3cc(C)ccc32)c(Br)c1 | x | 39* | x | -28% | 4 | -6
CNC(=O)c1c(I)c(NC(C)=O)c(I)c(C(=O)O)c1I | x | x | x | x | 4 | x
O=Cc1ccc(OCC2CC2)c2ccccc12 | x | x | x | x | x | 7
CCN(CC)c1ccc2nc3c(=O)n(C)c(=O)n(C)c3nc2c1 | x | -2 | x | 6% | -8 | 27
S=C1NCCc2ccccc2C1c1ccccc1Cl (centres undefined) | -64* | -3 | i | 15% | 23 | -1
CCCCn1c(=O)n(C(C)C(=O)Nc2ccc3c(c2)CCC3)c(=O)c2c1ncn2Cc1ccco1 (centres undefined) | x | x | x | x | x | -11
Cc1cccc(/C=C/C(=O)c2cc(Br)ccc(=O)c2O)c1 | -59* | -7 | x | -117% | -16 | 14
SMILES | D3 antag | D3 ag | Akt phos inh | RGS4 inhibitor | PI4K2A inh | LDHA block
FC(F)(F)c1ccc(C(c2ccccc2)N2CCNCC2)cc1 (centres undefined) | x | x | x | x | x | 2
Cc1cc(C)c(OCCNCc2ccccc2)c(C)c1 | -15 | -13 | i | -39% | -18 | -13
Cc1sc2c(c1C)c(=O)n(-c1ccc(Cl)cc1)c(=O)n2Cc1cc(=O)n2ccccc2n1 | -55* | 3 | i | -8% | 1 | -3
O=C(CC12CC3CC(CC(C3)C1)C2)NCC(=O)N1CCC(c2nc3ccccc3o2)CC1 | x | x | x | x | x | -16
COc1ccc(CNc2nc3ccccc3n2C(C)C)cc1 | -20 | -9 | i | 5% | -2 | 0
C[C@H]1CNC(=O)c2c(C(=O)Nc3ccc(CNC(=O)OC(C)(C)C)cc3)ncn21 | 112 | 34* | i | x | 2 | -7
Cc1ccccc1C(=O)NNC(=S)NC(=O)c1ccc(Cl)cc1Cl | -14 | -4 | i | -32% | 1 | -10
Cc1cccc(NC(=O)Cc2nc(-c3c[nH]c(C(=O)N4CCCC4)c3)cs2)c1 | 46 | 52* | i | -12% | 5 | -4
COC(=O)c1cc(C)sc1NC(=O)CC1Sc2ccc(C(F)(F)F)cc2NC1=O (centres undefined) | x | x | x | x | x | 1
O=C(O)c1ccc(-c2ccccc2C(F)(F)F)o1 | 24 | 4 | i | -23% | 3 | -5
O=C(Nc1ccc(-c2ccccc2)cc1)c1c[nH]c2ccccc12 | x | x | x | x | x | -1
Cc1sc2ncnc(N3CCC(C(=O)NNC(=O)COc4ccccc4Cl)CC3)c2c1C | 48 | 30* | i | 6% | -4 | -4
Cc1ccc(C(c2nnnn2Cc2cccs2)N2CCN(Cc3ccc4c(c3)OCO4)CC2)cc1 (centres undefined) | -53* | -22 | i | 5%[11.4 µM] | -5 | -8
Cc1ccc([C@H]2C(C(=O)O)=CC[C@@H](c3ccc(C(C)C)cc3)N2S(=O)(=O)c2ccc(C)cc2)cc1 | -64* | -34 | i | 4% | 0 | -5
O=C(c1ccco1)N1CCN(CCCCOc2cccc3ccccc23)CC1 | u | 38* | i | -5% | -1 | 4
CC(Cc1ccc(O)c(O)c1)C(C)Cc1ccc(O)c(O)c1 (centres undefined) | 12 | 17 | i | -29% | -3 | 16
CC(=O)Nc1ccc(Sc2ncccc2C(=O)Nc2cc(Cl)cc(Cl)c2)cn1 | -52* | -33 | i | -10% | 3 | -7
CCOC(=O)N1CCN(c2ccnc3cc(Cl)ccc23)CC1 | 12 | 13 | i | -1% | -2 | 7
Clc1ccccc1OCCN1CCCCC1 | -80* | -22 | i | 4% | 2 | -13
COc1ccc(-c2sc3ccc(OC)cc3c2C#Cc2cncn2C)cc1 | 120 | 34* | i | -28% | 1 | -2
O=C(NCc1ccccc1)OCCN1CCN(Cc2ccccc2)CCC1=O | -68* | -10 | i | 21% | -3 | 1
Cc1cccc(Nc2nc(-c3cc4ccccc4oc3=O)cs2)c1 | x | x | x | x | x | -15
CC(CN(C)C)OC(=O)c1ccc2c(c1)OCO2 (centres undefined) | x | x | x | x | x | -1
CCSc1nc2ccccc2n1C(=O)/C=C\c1ccc(OC)c(OC)c1 | -54* | -4 | i | -40% | 28 | 2
O=C(COC(=O)c1ccccc1Nc1ccccc1)Nc1ccccc1 | 10 | 1 | i | -26% | -4 | -9
